TGFb SMAD3 inh – blocks TGF-b signaling | Potency, µM (titrated, usually from 46.1 µM), inactives show at the top dose activity, negative = inhibition, usual class: inhibitors | 410,000 compounds, 1.2% hits | AID 588855 | HepG2 CAGA-GFP TGF-b/SMAD3 reporter, GFP fluorescence, 18 h; TGF-beta stimulated, 500 pg/mL final; further: on the % scale 0 is the no-effect control and ±100 the full control effect; nearly all actives have a fitted effect of over 65% in size
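Inhibition was scored as loss of TGF-beta-induced (500 pg/mL final, 18 hours, 37 degrees C) GFP in HEPG2 cells carrying a CAGA-GFP reporter, in DMEM with 1% FBS. Well GFP was summed per cell; Activity was normalised to unstimulated and stimulated DMSO wells, then concentration-response fitting.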
ATXN2 expr inh – inhibitors of ATXN2 expression | 360,000 compounds, 0.72% hits | HEK-293 ATXN2-luciferase reporter, luminescence, 24 h | Potency, µM (series often up to 57 µM), without a hit: top-dose activity change, negative = inhibition, most hits filed as inhibitors | AID 1745845; further: on the % scale 0 is the no-effect control and ±100 the full control effect; nearly all actives have a fitted effect of over 55% in size
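qHTS (up to 57 uM final) was run with 24 h compound exposure of reporter cells at 37 °C. Each well was multiplexed: SteadyGlo luminescence measured ATXN2-luciferase expression after a fluorogenic Gly-Phe-AFC viability readout (25 uM final).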
HepG2 tox-1 – HepG2 cytotoxicity, counter-screen for TGF-b inhibitors; Potency, µM (doses to about 46.1 µM), inactives show at the highest dose activity change, negative = cytotoxicity, hits mostly cytotoxic; AID 588856; HepG2 CAGA-GFP viability, ATP luminescence, 18 h; 410,000 compounds, 0.76% hits
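CellTiter-Glo luminescence gave cytotoxicity after 18 hours at 37 degrees C. The cells were HepG2 CAGA-GFP in 1% FBS DMEM, stimulated with 500 pg/mL TGF-beta after compound addition. %Activity was normalised to no-cell wells (complete cell-killing) and DMSO (no toxicity), and curves were fitted and classified.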
ALOX12 inh – ALOX12 (human) lipoxygenase inhibition | Potency, µM (titrated, usually from 108 µM), for inactives: at the top dose activity change, negative = inhibition, usual class: inhibitors | 580,000 compounds, 1.1% hits | purified 12hLO, xylenol orange hydroperoxide absorbance | P18054; further: on the % scale 0 is the no-effect control and ±100 the full control effect
Target sequence (P18054 whole entry, looked up): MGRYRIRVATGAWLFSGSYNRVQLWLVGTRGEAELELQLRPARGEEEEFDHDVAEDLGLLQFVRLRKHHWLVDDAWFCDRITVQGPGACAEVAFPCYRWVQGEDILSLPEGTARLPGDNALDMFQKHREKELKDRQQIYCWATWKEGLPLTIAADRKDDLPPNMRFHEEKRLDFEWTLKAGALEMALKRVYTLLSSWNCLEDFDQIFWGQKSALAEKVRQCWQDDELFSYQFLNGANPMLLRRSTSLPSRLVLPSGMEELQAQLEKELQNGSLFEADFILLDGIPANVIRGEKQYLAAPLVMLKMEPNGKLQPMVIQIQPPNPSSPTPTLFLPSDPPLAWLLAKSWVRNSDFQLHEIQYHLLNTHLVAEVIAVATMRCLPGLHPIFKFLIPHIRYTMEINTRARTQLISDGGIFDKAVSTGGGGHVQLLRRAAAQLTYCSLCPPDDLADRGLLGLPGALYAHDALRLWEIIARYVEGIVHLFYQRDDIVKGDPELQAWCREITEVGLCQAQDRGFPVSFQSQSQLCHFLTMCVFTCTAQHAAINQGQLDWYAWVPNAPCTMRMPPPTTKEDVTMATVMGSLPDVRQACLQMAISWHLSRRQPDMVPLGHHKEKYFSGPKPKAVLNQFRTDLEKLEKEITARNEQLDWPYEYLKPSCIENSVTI
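Purified human 12hLO (150 nM final) in 25 mM Hepes, 0.01% Triton X-100, pH 7.0 was preincubated 15 min at room temperature with compound. Then 40 uM arachidonic acid was added, 30 min. Hydroperoxide was read by Fe-XO absorbance ratio 573/405 nm.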
ATXN viability – cell viability loss in ATXN counter-screen. Potency, µM (highest dose often 56.7 µM), actives largely listed as cytotoxic. AID 651635. S2 cells (HEK-293 line with an ATXN2-luciferase reporter) viability, CellTiter-Fluor protease fluorescence, 24 h. 400,000 compounds, 0.49% hits; further: nearly all actives have a fitted effect of over 40% in size
TGFb CAGA inh – TGF-b pathway inhibition, cherry-pick retest; shares compounds with TGFb SMAD3 inh; HepG2 CAGA-GFP TGF-b reporter, GFP fluorescence, 18 h; cells stimulated with TGF-beta, 500 pg/mL; Potency, µM (series often up to 46.1 µM), for inactives: at the highest dose activity, negative = inhibition, hits mostly inhibitors; 1,600 compounds, 63% hits; AID 720534; further: on the % scale 0 is the no-effect control and ±100 the full control effect; nearly all actives have a fitted effect of over 65% in size
HepG2 tox-2 – HepG2 cytotoxicity, TGF-b inhibitor counterscreen; shares compounds with TGFb SMAD3 inh; HepG2 CAGA-GFP viability, ATP luminescence, 18 h; cells stimulated with TGF-beta, 500 pg/mL; Potency, µM (highest dose often 46.1 µM), for the others: at the highest dose activity, negative = cytotoxicity, most hits filed as inhibitors; 1,600 compounds, 27% hits; further: on the % scale 0 is the no-effect control and ±100 the full control effect; nearly all actives have a fitted effect of over 70% in size
TGFb CCL64 inh – orthogonal confirmation of TGF-b inhibitors in CCL64 cells. 1,600 compounds, 41% hits. AID 720536. Potency, µM (highest dose often 46.1 µM), inactives show top-dose activity, negative = inhibition, usual class: inhibitors. shares compounds with TGFb SMAD3 inh. CCL64 CAGA-GFP reporter, TGF-b stimulated, GFP fluorescence, 18 h; further: nearly all actives have a fitted effect of over 65% in size
TGFb COP inh – TGF-b inhibition validated with COP promoter; Potency, µM (doses to about 46.1 µM), for the others: top-dose activity, negative = inhibition, most hits filed as inhibitors; AID 720537; 1,600 compounds, 3% hits; HepG2 COP-GFP TGF-b reporter, GFP fluorescence, 18 h; cells stimulated by added recombinant TGF-beta; shares compounds with TGFb SMAD3 inh; further: nearly all actives have a fitted effect of over 70% in size
Starred values were filed as active, the others as inactive; i = inactive; ? = inconclusive; . = no result given; [ ] = remark or other dose. Most compounds without a hit are left out; they make up all but 2.7% or so of the library. The call rests on the fitted dose curve; in most records, active means well fitted curve in the direction sought with a large enough effect; inconclusive means small, poorly fitted or top-dose-only effect, or another doubt; inactive means no such curve, though single readings can be large; an effect the other way counts as inactive or inconclusive. Potency means the concentration at half of the fitted maximal effect.

SMILES	TGFb SMAD3 inh	ATXN2 expr inh	HepG2 tox-1	ALOX12 inh	ATXN viability	TGFb CAGA inh	HepG2 tox-2	TGFb CCL64 inh	TGFb COP inh
CCOc1cccc2sc(NC(=O)CCS(=O)(=O)c3ccccc3)nc12	14µM*	-9%	-8%	.	i	12µM*	23µM*	18µM*	?
O=C(NCCc1ccccc1)c1ccc(Cn2c(=O)c3cccn3c3cccnc32)cc1	0%	.	-1%	?	.	.	.	.	.
CS(=O)(=O)c1ccc(C(=O)OCC(=O)NC(=O)C2CCCCC2)cc1[N+](=O)[O-]	10µM*	.	-116%	-6%	.	12µM*	?	?	?
Clc1ccc(CSc2nnc(-c3ccccn3)n2Cc2cccs2)cc1Cl	8.9µM*	?	-8%	9%	?	15µM*	?	?	42%
C[C@]12c3[nH]c4ccc(Cl)cc4c3CCN1C(=O)[C@@H](CC(=O)NCCC1=CCCCC1)C[C@@H]2C(=O)N1CCOCC1	?	?	-26%	0%	?	16µM*	-9%	?	2%
O=C1N[C@@H](Cc2c[nH]c3ccccc23)COC(=O)[C@@H](Cc2ccc(F)cc2)CC/C=C/C[C@@H]1CC(=O)N(CCO)Cc1ccccc1	8.9µM*	?	-2%	0%	?	5.8µM*	-8%	?	21%
CC1=C(C(=O)N(C(C)C)C(C)C)CC(CC(=O)NCCCCc2ccccc2)C(=O)N1Cc1ccc(F)cc1 (centres undefined)	7.9µM*	?	3%	-21%	?	?	-6%	23µM*	-4%
CCOc1nc(N=C(N)N)nc2c(C)cccc12	7.9µM*	?	-22%	0%	?	16µM*	?	7%	27%
Cc1ccc(S(=O)(=O)c2cnc3cc4c(cc3c2N2CCOCC2)OCCO4)cc1	.	.	.	-38%	.	.	.	.	.
Cc1ccc(CSc2nnc(-c3ccccn3)n2Cc2cccs2)cc1	?	?	-4%	0%	?	.	.	.	.
O=C(Nc1cccc(Cl)c1)Nc1csc([N+](=O)[O-])c1	?	?	10µM*	?	?	10µM*	16µM*	9.2µM*	76%
COc1ccc(C(=O)/C=C/c2ccc(OC(=O)c3cc(OC)c(OC)c(OC)c3)cc2)cc1	-28%	-21%	-30%	-21%	?	.	.	.	.
O=c1cc(NS(=O)(=O)c2ccccc2)nc(SCc2ccc(Cl)cc2)[nH]1	4µM*	3%	-50%	4%	?	?	-24%	18µM*	4%
CC(=O)N(C1=C(Cl)C(=O)c2ccccc2C1=O)C1CCCCC1	2.8µM*	?	-89%	1.8µM*	.	3.3µM*	8.2µM*	4.6µM*	10µM*
Cc1cc(C(=O)COC(=O)c2ccc(CO)cc2)c(C)s1	.	.	.	2%	.	.	.	.	.
CCCCCC(=O)Nc1cccc(C2=NOC3(C2)C[C@H](C(N)=O)N(C(=O)c2ccccc2C(=O)c2ccccc2)C3)c1 (some centres undefined)	11µM*	-24%	-21%	-7%	i	?	-10%	?	3%
CN(Cc1ccco1)C(=O)CSc1nc(-c2cccs2)nc2ccccc12	.	.	.	-16%	.	.	.	.	.
Cc1ccccc1OCC(O)Cn1c(=N)n(Cc2ccccc2)c2ccccc21 (centres undefined)	7.1µM*	?	7.9µM*	?	32µM*	?	?	?	-27%
Cc1ccccc1NC(=O)c1cc(C(=O)c2cc(Cl)ccc2O)cn(-c2ccccc2C)c1=O	7.1µM*	-29%	-35%	-13%	?	16µM*	?	13µM*	43%
CO[C@H]1/C=C\O[C@@]2(C)Oc3c(C)c(O)c4c(O)c(c5c(nc6cc(C)ccn65)c4c3C2=O)NC(=O)C(C)=CC=C[C@H](C)[C@H](O)[C@@H](C)[C@@H](O)[C@@H](C)[C@H](OC(C)=O)[C@H]1C	.	-10%	.	-33%[57.4 µM]	.	.	.	.	.
CC(OC(=O)c1cc(=O)[nH]c2ccccc12)C(=O)Nc1cccc2ccccc12 (centres undefined)	.	.	.	-14%	.	.	.	.	.
C[C@@H]1CN([C@H](C)CO)C(=O)c2cc(NC(=O)Cc3ccccc3)ccc2O[C@H]1CN(C)Cc1ccc(Oc2ccccc2)cc1	11µM*	?	-25%	?	?	?	?	16µM*	83%
Cc1ccc(S(=O)(=O)Nc2ccc3c(c2)C(=O)N([C@H](C)CO)C[C@H](C)[C@@H](CN(C)Cc2ccc(-c4ccccc4)cc2)O3)cc1	10µM*	0%	-16%	.	?	9.2µM*	?	21µM*	61%
Oc1cc(-c2cccnc2)cc2cccnc12	?	?	-46%	-21%	?	.	.	.	.
Fc1ccc(-c2cnc([C@@H]3COCCN3Cc3c[nH]c4ccccc34)[nH]2)c(F)c1	.	.	.	-31%[176 µM]	.	.	.	.	.
SMILES	TGFb SMAD3 inh	ATXN2 expr inh	HepG2 tox-1	ALOX12 inh	ATXN viability	TGFb CAGA inh	HepG2 tox-2	TGFb CCL64 inh	TGFb COP inh
O=C(NCC1CC1)c1ccc(Nc2nc3ccc(Br)cc3[nH]2)cc1	10µM*	-20%	-27%	?	?	?	?	?	52%
CCC(C)NC(=O)c1ccccc1NC(=O)C1CCN(S(=O)(=O)Cc2ccc(C)cc2)CC1 (centres undefined)	.	.	.	6%	.	.	.	.	.
CCN(CC)c1c([N+](=O)[O-])ncn1C	?	-2%	10%	-9%	?	.	.	.	.
COc1cccc(Oc2coc3cc(OC(=O)c4ccco4)ccc3c2=O)c1	.	.	.	-4%	.	.	.	.	.
Cc1ccccc1OCCNC(=O)c1ccccc1Sc1ccccc1C#N	10µM*	0%	-26%	5%	i	-25%	-6%	-16%	-1%
CCC(=O)Nc1cccc(C(=O)/C=C/c2cc(Br)ccc2OC)c1	3.5µM*	16µM*	11µM*	0%	18µM*	3.7µM*	7.3µM*	3.7µM*	?
CCCc1cc(=O)oc2c(C)c(OCC(=O)OC(C)(C)C)ccc12	.	.	.	-15%	.	.	.	.	.
CNC(=O)N(c1ccccc1)c1ccccc1	2%	0%	2%	0%	i	.	.	.	.

Source: PubChem BioAssay
